Laboratory results as given in PubChem BioAssay (Tox21).
Results filed as inconclusive are left out. The source made the active and inactive calls. Unless noted, the call rests on the fitted dose curve.

Columns and labels:
[1] = Nuclear factor erythroid 2-related factor 2/antioxidant responsive element (Nrf2/ARE) small molecule agonists: qHTS cell viability counter screen in human keratinocytes (AID 1919968; active means well fitted curve in the direction sought with a large enough effect in the repeat runs; an effect the other way counts as inactive or inconclusive; further: nearly all actives have a fitted effect of over 55% in size; further: potency means the concentration at half of the fitted maximal effect)
In short: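 Fluorescence read-out from CellTiter-Fluor after 1 h at 37 C. Wells held HaCaT-derived ARE-luciferase reporter cells (1,500/well) treated 23 h with DMSO-dissolved compounds. Run in the same wells as the luciferase agonist read.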

[2] = molecular target: Gonadotropin-releasing hormone receptor (Homo sapiens) (UniProt P30968); experiment: Human gonadotropin-releasing hormone receptor (GnRHR) small molecule agonists, calcium flux assay in GnRHR-HEK293 cells (AID 1920063); further: nearly all actives have a fitted effect of over 35% in size
Sequence of Gonadotropin-releasing hormone receptor (Homo sapiens) (P30968 whole entry, looked up): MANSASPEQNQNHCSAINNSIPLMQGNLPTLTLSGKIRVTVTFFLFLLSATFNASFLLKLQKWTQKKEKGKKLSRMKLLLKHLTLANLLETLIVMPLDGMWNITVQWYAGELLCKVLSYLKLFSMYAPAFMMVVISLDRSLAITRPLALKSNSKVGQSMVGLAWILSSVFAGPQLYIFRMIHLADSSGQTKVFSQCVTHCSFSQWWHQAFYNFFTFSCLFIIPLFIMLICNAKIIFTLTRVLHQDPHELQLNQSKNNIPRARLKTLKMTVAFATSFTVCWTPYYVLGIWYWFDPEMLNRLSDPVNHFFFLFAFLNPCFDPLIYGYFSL
In short: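 Calcium-dye fluorescence, Ex/Em=480/540, recorded every 1 sec over 3 min after compound addition to GnRHR-HEK293 cells. Cells had been seeded 18 hours earlier and dye-loaded for 1 hour at 37 C. Fifteen concentrations, triplicates.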

[3] = molecular target: KiSS-1 receptor (Homo sapiens) (UniProt Q969F8); experiment: Human kisspeptin (KISS1R) small molecule agonists, calcium flux assay in KISS1R-HEK293 cells (AID 1920064; active means well fitted curve in the direction sought with a large enough effect in the repeat runs; an effect the other way counts as inactive or inconclusive)
Sequence of KiSS-1 receptor (Homo sapiens) (Q969F8 whole entry, looked up): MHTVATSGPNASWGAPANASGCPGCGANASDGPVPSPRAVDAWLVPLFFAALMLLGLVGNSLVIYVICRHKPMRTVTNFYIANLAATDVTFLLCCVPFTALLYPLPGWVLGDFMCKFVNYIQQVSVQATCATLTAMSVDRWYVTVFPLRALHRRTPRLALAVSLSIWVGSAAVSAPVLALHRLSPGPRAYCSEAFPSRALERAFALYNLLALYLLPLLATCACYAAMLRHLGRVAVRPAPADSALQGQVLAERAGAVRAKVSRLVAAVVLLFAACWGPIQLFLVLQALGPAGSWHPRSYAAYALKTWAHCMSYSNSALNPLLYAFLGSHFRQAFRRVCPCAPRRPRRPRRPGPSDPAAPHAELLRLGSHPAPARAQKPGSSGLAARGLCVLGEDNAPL
In short: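 Calcium flux read-out: kinetic fluorescence at Ex/Em=480/540, 1 s intervals over 3 min, after pin-tool compound addition to dye-loaded KISS1R-HEK293 cells. Fifteen concentrations, triplicates.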

[4] = G protein-coupled receptor (GPCR) small molecule agonists, calcium flux assay: HEK293 wild type cell line counter screen (AID 1920065)
In short: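 Agonist mode; 18 h seeding at 37 C, 1 h dye load at 37 C; compounds pinned from DMSO, ATP as positive control; kinetic fluorescence 480/540 nm, 3 min, 1 s reads; 15 concentrations, triplicate.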

[5] = p53 small molecule agonists, cell-based qHTS assay with human liver microsomes (AID 1963577);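 further: p53 response element beta-lactamase reporter cells with liver microsomes plus NADPH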
In short: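 16 h, 37 C exposure of p53RE-bla cells to compounds with human liver microsomes and NADPH (0.5 mg/mL final each); detection via LiveBLAzer mixture, 2 h dark at room temperature.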

[6] = p53 small molecule agonists, cell-based qHTS assay with rat liver microsomes (AID 1963578)
In short: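 With rat liver microsomes and NADPH present (0.5 mg/mL final each), p53RE-bla cells are treated with compound for 16 h at 37 C. LiveBLAzer detection mixture is then applied for 2 h at room temperature in the dark.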

[7] = p53 small molecule agonists, cell-based qHTS assay with human liver microsomes: qHTS cell viability counter screen (AID 1963579); further: nearly all actives have a fitted effect of over 45% in size
In short: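 In this multiplexed counter screen, the reporter plates were subsequently treated with CellTiter-Glo so that cell viability, reflected by luminescence, could be recorded for p53RE-bla cells dosed 16 h with compounds under microsomal activation (HLM and NADPH).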

[8] = p53 small molecule agonists, cell-based qHTS assay with rat liver microsomes: qHTS cell viability counter screen (AID 1963580); further: nearly all actives have a fitted effect of over 45% in size; further: potency means the concentration at half of the fitted maximal effect
In short: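 Cytotoxicity counter screen: intracellular ATP read by CellTiter-Glo luminescence in the p53 reporter wells. HCT-116 p53RE-bla cells were treated for 16 h at 37 C alongside rat liver microsomes and NADPH, each 0.5 mg/mL final.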

[9] = p53 small molecule agonists, cell-based qHTS assay: qHTS cell viability counter screen (AID 1963581); further: nearly all actives have a fitted effect of over 45% in size; further: potency means the concentration at half of the fitted maximal effect
In short: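 Cytotoxicity read-out: ATP-based luminescence (CellTiter-Glo, 30 min RT) measured in the same wells as the p53 reporter assay, HCT-116 p53RE-bla cells, 16 h compound exposure at 37 C.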

[10] = p53 small molecule agonists, cell-based qHTS assay (AID 1963582; active means well fitted activation curve with a large enough effect in the signal ratio in the repeat runs, not every such curve was filed as active; the % refers to the signal ratio)
In short: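 Fluorescence intensity read-out of a beta-lactamase reporter under a p53 response element. Cells were exposed to DMSO-dissolved compounds for 16 h at 37 C, then developed with FRET substrate for 2 h at RT.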

[11] = molecular target: 5-hydroxytryptamine receptor 2A (Homo sapiens) (UniProt P28223); experiment: 5-hydroxytryptamine receptor 2A (HTR2A) small molecule antagonists, cell-based qHTS assay (AID 1963586); further: nearly all actives have a fitted effect of over 45% in size; further: potency means the concentration at half of the fitted maximal effect
Sequence of 5-hydroxytryptamine receptor 2A (Homo sapiens) (P28223 whole entry, looked up): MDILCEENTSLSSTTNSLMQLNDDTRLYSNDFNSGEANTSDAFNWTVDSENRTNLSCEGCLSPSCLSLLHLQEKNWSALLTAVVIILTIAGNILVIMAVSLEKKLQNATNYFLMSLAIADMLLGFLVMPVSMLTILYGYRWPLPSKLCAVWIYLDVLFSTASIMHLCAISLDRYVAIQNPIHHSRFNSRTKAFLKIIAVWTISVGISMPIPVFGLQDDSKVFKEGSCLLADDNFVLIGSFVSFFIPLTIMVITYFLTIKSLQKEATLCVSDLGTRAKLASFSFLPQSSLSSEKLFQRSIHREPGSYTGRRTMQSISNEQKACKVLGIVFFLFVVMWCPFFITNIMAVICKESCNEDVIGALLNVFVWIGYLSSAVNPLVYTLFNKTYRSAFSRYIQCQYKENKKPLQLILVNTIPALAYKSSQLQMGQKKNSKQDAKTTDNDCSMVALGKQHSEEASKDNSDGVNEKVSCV
In short: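 CHO cells stably expressing human HTR2A were plated for 18 h at 37 C, then loaded with calcium dye for 1 h. Compounds were preincubated 5 min at room temperature before DOI (4 nM solution) was added. Kinetic fluorescence was read for 3 min.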

[12] = molecular target: Muscarinic acetylcholine receptor M1 (Homo sapiens) (UniProt P11229); experiment: Cholinergic receptor muscarinic 1 (CHRM1) small molecule antagonists, cell-based qHTS assay (AID 1963588); further: nearly all actives have a fitted effect of over 40% in size; further: potency means the concentration at half of the fitted maximal effect
Sequence of Muscarinic acetylcholine receptor M1 (Homo sapiens) (P11229 whole entry, looked up): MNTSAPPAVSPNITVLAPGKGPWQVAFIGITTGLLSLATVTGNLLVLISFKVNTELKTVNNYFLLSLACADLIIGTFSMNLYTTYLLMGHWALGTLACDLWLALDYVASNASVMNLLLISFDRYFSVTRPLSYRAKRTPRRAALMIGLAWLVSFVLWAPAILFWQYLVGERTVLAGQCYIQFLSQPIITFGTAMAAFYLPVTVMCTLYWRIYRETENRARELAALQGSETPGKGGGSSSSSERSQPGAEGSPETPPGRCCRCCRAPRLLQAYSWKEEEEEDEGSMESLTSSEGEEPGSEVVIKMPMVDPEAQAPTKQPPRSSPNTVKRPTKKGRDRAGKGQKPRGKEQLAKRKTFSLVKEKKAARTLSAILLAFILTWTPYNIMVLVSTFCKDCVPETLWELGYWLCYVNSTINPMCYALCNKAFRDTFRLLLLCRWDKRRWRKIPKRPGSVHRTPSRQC
In short: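 Compounds were tested at 15 concentrations in three independent runs. Dye-loaded CHRM1-CHO cells were exposed 5 min at room temperature before stimulation by acetylcholine added at 50nM. Intracellular calcium was read kinetically on FDSS for 3 min.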

[13] = molecular target: Muscarinic acetylcholine receptor M1 (Homo sapiens) (UniProt P11229); experiment: Cholinergic receptor muscarinic 1 (CHRM1) small molecule agonists, cell-based qHTS assay (AID 1963589); further: nearly all actives have a fitted effect of over 35% in size
In short: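 Calcium flux read-out: kinetic fluorescence at 1 sec intervals after pin-tool compound addition to dye-loaded CHRM1-CHO cells (human M1). Agonist mode; 15 concentrations tested in triplicate independent runs.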

[14] = cAMP Responsive Elements (CRE) small molecule agonists, cell-based qHTS assay (AID 1963590)
In short: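 Beta-lactamase reporter readout: LiveBLAzer B/G FRET substrate, 2 h at room temperature, added after 3 h compound treatment of CRE-bla HEK 293T cells at 37 C/5% CO2.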

[15] = molecular target: Beta-2 adrenergic receptor (Homo sapiens) (UniProt P07550); experiment: Adrenergic beta2 receptor (ADRB2) small molecule antagonists, cell-based qHTS assay (AID 1963592); further: nearly all actives have a fitted effect of over 50% in size; further: potency means the concentration at half of the fitted maximal effect; on activity change, negative = inhibition: series mostly up to about 92 µM
Sequence of Beta-2 adrenergic receptor (Homo sapiens) (P07550 whole entry, looked up): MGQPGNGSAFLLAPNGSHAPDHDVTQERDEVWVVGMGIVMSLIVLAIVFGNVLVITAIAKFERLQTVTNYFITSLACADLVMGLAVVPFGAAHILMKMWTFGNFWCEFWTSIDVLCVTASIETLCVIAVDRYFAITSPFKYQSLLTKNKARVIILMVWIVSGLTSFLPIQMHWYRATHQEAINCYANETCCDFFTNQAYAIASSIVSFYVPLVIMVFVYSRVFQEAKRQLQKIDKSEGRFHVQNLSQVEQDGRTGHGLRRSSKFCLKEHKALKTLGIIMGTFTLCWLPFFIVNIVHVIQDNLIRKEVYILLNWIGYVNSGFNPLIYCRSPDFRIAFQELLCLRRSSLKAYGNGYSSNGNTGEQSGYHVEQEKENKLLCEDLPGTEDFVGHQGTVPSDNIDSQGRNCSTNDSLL
In short: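 Assay format: CHO-ADRB2 cells, 18-20hr seeding at 37C/5% CO2, then compound plus 1nM isoproterenol agonist mix for 0.5hr RT. Homogeneous time-resolved fluorescence cAMP detection after 1hr, expressed as 665/615 nm ratio.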

[16] = molecular target: Beta-2 adrenergic receptor (Homo sapiens) (UniProt P07550); experiment: Adrenergic beta2 receptor (ADRB2) small molecule agonists, cell-based qHTS assay (AID 1963593);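 further: CHO cells stably overexpressing human ADRB2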
In short: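 CHO cells stably over-expressing ADRB2 were plated overnight at 37C, then dosed with compounds plus a stimulation mix containing 100uM IBMX and 25uM Ro-20-1724 for 0.5hr at room temperature. cAMP was measured by HTRF competition, 1hr.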

[17] = molecular target: D(2) dopamine receptor (Homo sapiens) (UniProt P14416); experiment: Dopamine D2 receptor (DRD2) small molecule agonists, cell-based qHTS assay (AID 1963594); further: nearly all actives have a fitted effect of over 35% in size; further: potency means the concentration at half of the fitted maximal effect
Sequence of D(2) dopamine receptor (Homo sapiens) (P14416 whole entry, looked up): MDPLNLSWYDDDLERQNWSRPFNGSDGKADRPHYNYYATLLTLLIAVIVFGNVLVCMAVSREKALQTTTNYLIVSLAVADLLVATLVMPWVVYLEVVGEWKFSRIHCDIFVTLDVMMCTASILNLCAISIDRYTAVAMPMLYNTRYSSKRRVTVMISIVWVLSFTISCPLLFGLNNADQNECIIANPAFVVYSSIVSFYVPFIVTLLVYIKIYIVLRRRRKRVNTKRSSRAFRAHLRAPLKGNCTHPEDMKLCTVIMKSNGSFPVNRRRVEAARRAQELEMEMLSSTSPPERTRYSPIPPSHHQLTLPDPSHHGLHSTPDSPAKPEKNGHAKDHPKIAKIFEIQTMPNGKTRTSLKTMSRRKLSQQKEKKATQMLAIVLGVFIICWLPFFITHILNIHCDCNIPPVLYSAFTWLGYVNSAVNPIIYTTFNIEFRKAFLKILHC
In short: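 cAMP accumulation in DRD2-HEK293 cells measured by HTRF after 1 h detection; compounds added 10 min before NKH477 (200nM […]) forskolin-analogue stimulation, 30 min at room temperature, with Ro20-1724 present at 0.1 mM final.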

[18] = molecular target: D(2) dopamine receptor (Homo sapiens) (UniProt P14416); experiment: Dopamine D2 receptor (DRD2) small molecule antagonists, cell-based qHTS assay (AID 1963595; active means well fitted inhibition curve with a large enough effect in the signal ratio in the repeat runs, with a control signal flat; the % refers to the signal ratio)
In short: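 Antagonism was scored as restored cAMP in HEK293-DRD2 cells. These cells were stimulated with 200 nM NKH477 and 12 nM quinpirole for 30 min at room temperature, in the presence of 0.1 mM Ro20-1724.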

[19] = molecular target: 5-hydroxytryptamine receptor 2A (Homo sapiens) (UniProt P28223); experiment: 5-hydroxytryptamine receptor 2A (HTR2A) small molecule agonists, cell-based qHTS assay (AID 1963587); further: nearly all actives have a fitted effect of over 30% in size
In short: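 Kinetic calcium-flux fluorescence (2 min, 1 sec intervals) after compound addition in agonist mode. HTR2A-CHO cells were cultured 18 h, then dye-loaded 1 h at 37 C.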

[20] = cAMP Responsive Elements (CRE) small molecule antagonists, cell-based qHTS assay (AID 1963591; active means well fitted inhibition curve with a large enough effect in the signal ratio in the repeat runs, not every such curve was filed as active; the % refers to the signal ratio; further: potency means the concentration at half of the fitted maximal effect)
In short: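 HEK293T CRE-bla; 18 h preincubation; compound pin-transfer; NKH477 0.25 uM final, 3 h, 37 C; LiveBLAzer FRET substrate 2 h RT.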
On the % scale 0 is the no-effect control and ±100 the full control effect.

COc1ccnc2c1CCCCC2S(=O)c1nc2ccccc2[nH]1 (configuration not stated)
inactive: Potency [1] | Potency [2] | Potency [3] | Potency [4] | Potency [5] | Potency [6] | Potency [7] | Potency [8] | Potency [9] | Potency [10] | Potency [11] | Potency [12] | Potency [13] | Potency [14] | Potency [15] | Potency [16] | Potency [17] | Potency [18]

Nc1cccc([N+](=O)[O-])c1
active: Potency [12] 130 nM
inactive: Potency [1] | Potency [2] | Potency [3] | Potency [4] | Potency [5] | Potency [6] | Potency [7] | Potency [8] | Potency [9] | Potency [10] | Potency [11] | Potency [19] | Potency [14] | Potency [20] | Potency [15] | Potency [16] | Potency [17] | Potency [18]

C/C(CC(C)C)=N\O
inactive: Potency [1] | Potency [2] | Potency [3] | Potency [4] | Potency [5] | Potency [6] | Potency [7] | Potency [8] | Potency [9] | Potency [10] | Potency [11] | Potency [19] | Potency [12] | Potency [13] | Potency [20] | Potency [15] | Potency [16] | Potency [17] | Potency [18]

CC(C)CCOC(=O)c1ccc(N(C)C)cc1
inactive: Potency [1] | Potency [2] | Potency [3] | Potency [4] | Potency [5] | Potency [6] | Potency [7] | Potency [8] | Potency [9] | Potency [10] | Potency [19] | Potency [12] | Potency [13] | Potency [14] | Potency [20] | Potency [15] | Potency [17] | Potency [18]

C/C(=C(/OCCOc1ccc(Cl)cc1)c1ccc(Cl)cc1Cl)n1ccnc1
active: Potency [1] 13.3 µM
inactive: Potency [2] | Potency [3] | Potency [4] | Potency [5] | Potency [6] | Potency [7] | Potency [8] | Potency [9] | Potency [10] | Potency [19] | Potency [13] | Potency [14] | Potency [20] | Potency [15] | Potency [16] | Potency [17] | Potency [18]

CC(=O)Nc1ccccc1O
inactive: Potency [1] | Potency [2] | Potency [3] | Potency [4] | Potency [5] | Potency [6] | Potency [7] | Potency [8] | Potency [9] | Potency [10] | Potency [19] | Potency [12] | Potency [13] | Potency [14] | Potency [20] | Potency [15] | Potency [16] | Potency [17] | Potency [18]

O=C1c2ccccc2C(=O)c2c(Cl)cccc21
active: Potency [8] 965 nM
inactive: Potency [1] | Potency [2] | Potency [3] | Potency [4] | Potency [5] | Potency [6] | Potency [7] | Potency [9] | Potency [10] | Potency [11] | Potency [19] | Potency [13] | Potency [15] | Potency [17] | Potency [18]

Nc1ccccn1
active: Potency [11] 31.8 nM
inactive: Potency [1] | Potency [2] | Potency [3] | Potency [4] | Potency [5] | Potency [6] | Potency [7] | Potency [8] | Potency [9] | Potency [10] | Potency [19] | Potency [13] | Potency [14] | Potency [15] | Potency [17] | Potency [18]

O=C(c1ccc(O)cc1)c1ccc(O)c(O)c1O
inactive: Potency [1] | Potency [2] | Potency [3] | Potency [4] | Potency [5] | Potency [6] | Potency [7] | Potency [8] | Potency [9] | Potency [10] | Potency [12] | Potency [13]

Cc1cccc(Nc2ccccc2)c1
inactive: Potency [1] | Potency [2] | Potency [3] | Potency [4] | Potency [5] | Potency [6] | Potency [7] | Potency [8] | Potency [9] | Potency [10] | Potency [11] | Potency [12] | Potency [16] | Potency [17] | Potency [18]

CCC(=O)/C=C/c1ccc(OC)cc1
inactive: Potency [1] | Potency [2] | Potency [3] | Potency [4] | Potency [5] | Potency [6] | Potency [7] | Potency [8] | Potency [10] | Potency [11] | Potency [19] | Potency [12] | Potency [13] | Potency [16] | Potency [17] | Potency [18]

CCN1/C(=C/C=C/c2sc3ccccc3[n+]2CC)Sc2ccccc21
inactive: activity change [2] -1.77% [at 11.8 µM, stronger effect = higher value] | activation [3] -1.63% [at 15.8 µM] | activation [4] -0.0412% [at 11.8 µM] | activation [5] 15.3% [at 13.5 µM] | activation [6] 2.93% [at 13.6 µM] | activity change, negative = cytotoxicity [7] 8.44% [at 13.5 µM] | activity change, negative = cytotoxicity [8] 1.97% [at 13.5 µM] | activity, negative = inhibition [11] -18.6% [at 12.7 µM] | activity, negative = inhibition [12] -35.2% [at 12.6 µM] | activation [13] -0.119% [at 15.8 µM] | activity change, negative = inhibition [18] -0.0645% [at 18.9 µM]
active: Potency [1] 3.26 µM | Potency [20] 11.6 µM | Potency [15] 5.8 µM | Potency [17] 14.6 µM

O=C(Nc1ccc2c(c1)Cc1ccccc1-2)C(F)(F)F
inactive: Potency [1] | Potency [2] | Potency [3] | Potency [4] | Potency [5] | Potency [6] | Potency [7] | Potency [8] | Potency [9] | Potency [11] | Potency [19] | Potency [12] | Potency [13] | Potency [14] | Potency [20] | Potency [15] | Potency [17] | Potency [18]

O=c1[nH]nc(-c2ccc([N+](=O)[O-])o2)o1
inactive: Potency [1] | Potency [2] | Potency [3] | Potency [4] | Potency [5] | Potency [6] | Potency [7] | Potency [8] | Potency [10] | Potency [11] | Potency [19] | Potency [12] | Potency [13] | Potency [15] | Potency [17] | Potency [18]

CC(C)(C)c1ccc(C(=O)CCCN2CCC(OC(c3ccccc3)c3ccccc3)CC2)cc1
active: Potency [1] 6.68 µM | Potency [9] 11.2 µM
inactive: Potency [2] | Potency [3] | Potency [4] | Potency [5] | Potency [6] | Potency [7] | Potency [8] | Potency [15] | Potency [18]
